Assay outcomes deposited in PubChem by National Center for Advancing Translational Sciences (NCATS).
The sample as a whole holds a higher share of hits than the screen did.
nsP2pro inh = inhibitors of chikungunya virus nsP2 protease. Q8JUX6. FRET peptide cleavage, nsP2pro, fluorescence 1 h. Potency, µM (highest dose often 24.9 µM), for the others: at the highest dose activity change, negative = inhibition, usual class: inhibitors. 31,000 tested, 1.1% active. AID 1964107; further: nearly all actives have a fitted effect of over 60% in size
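FRET cleavage of 2.5 uM peptide 2 by 150 nM CHIKV protease domain at pH 8.0 (Tris, Tween 20). Compounds at 7 concentrations (up to 25 uM) preincubated 15 min. Fluorescence read after 1 h at room temperature.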
CHIKV nsP2 cell = secondary cell-based test for CHIKV nsP2 protease inhibitors | shares compounds with nsP2pro inh | 450 tested, 10% active | AID 1964100 | cell-based CHIKV nsP2 protease reporter assay | Potency, µM (highest dose often 51.1 µM), without a hit: at the top dose activity change, negative = inhibition, most hits filed as inhibitors; further: nearly all actives have a fitted effect of over 70% in size
CHIKV NSP2 FL = selectivity test for CHIKV nsP2 protease inhibitors: full-length NSP2; shares compounds with nsP2pro inh; Full-length CHIKV NSP2 protease enzymatic counterscreen; Potency, µM (highest dose often 50.7 µM), for the others: at the top dose activity change, negative = inhibition, actives largely listed as inhibitors; 410 tested, 39% active; further: nearly all actives have a fitted effect of over 65% in size
Furin counter = human furin inhibition, counterscreen for nsP2pro inhibitors. Potency, µM (titrated, usually from 50.6 µM), without a hit: at the highest dose activity change, negative = inhibition, usual class: inhibitors. 410 tested, 6% active. Recombinant human furin enzymatic counterscreen, fluorogenic substrate. AID 1964102. shares compounds with nsP2pro inh
nsP2 NS23 pep = blocks CHIKV nsP2 protease cleavage of endogenous NS2/3 peptide; 410 tested, 34% active; Potency, µM (titrated, usually from 51 µM), for inactives: at the top dose activity change, negative = inhibition, usual class: inhibitors; Purified CHIKV nsP2 protease, endogenous NS2/3 peptide cleavage; shares compounds with nsP2pro inh; further: nearly all actives have a fitted effect of over 55% in size
Papain cs = inhibits papain in a CHIKV nsP2 protease selectivity counterscreen; shares compounds with nsP2pro inh; Potency, µM (highest dose often 51 µM), without a hit: at the top dose activity change, negative = inhibition, hits mostly inhibitors; AID 1964104; purified papain protease activity, enzymatic inhibition; 410 tested, 5% active
Target sequence (P00784 whole entry, looked up): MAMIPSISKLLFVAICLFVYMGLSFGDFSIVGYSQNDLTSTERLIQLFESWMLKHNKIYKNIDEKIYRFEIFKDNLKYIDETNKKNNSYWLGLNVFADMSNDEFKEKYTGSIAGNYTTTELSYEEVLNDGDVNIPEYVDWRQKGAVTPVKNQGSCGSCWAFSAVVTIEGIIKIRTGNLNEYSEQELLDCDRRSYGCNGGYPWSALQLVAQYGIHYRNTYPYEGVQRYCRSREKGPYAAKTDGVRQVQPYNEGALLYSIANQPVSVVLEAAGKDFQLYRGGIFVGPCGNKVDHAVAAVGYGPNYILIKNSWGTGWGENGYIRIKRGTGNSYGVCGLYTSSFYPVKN
nsP2pro conf qHTS = CHIKV nsP2 protease inhibition, confirmatory qHTS; shares compounds with nsP2pro inh; CHIKV nsP2 protease enzymatic activity, qHTS; Potency, µM (highest dose often 25.5 µM), without a hit: at the top dose activity change, negative = inhibition, most hits filed as inhibitors; 410 tested, 43% active; AID 1964105; further: nearly all actives have a fitted effect of over 75% in size
HCV NS3 counter = inhibits HCV NS3/4A protease in an nsP2pro selectivity counterscreen; HCV NS3/4A protease biochemical counterscreen; 410 tested, 20% active; shares compounds with nsP2pro inh; Potency, µM (series often up to 50.9 µM), most hits filed as inhibitors; AID 1964106; further: nearly all actives have a fitted effect of over 55% in size
* = called active by the depositor; i = inactive; ? = inconclusive; ! = not active in a repeat; [ ] = another dose, or the depositor's remark. The call rests on the fitted dose curve. On the % scale 0 is the no-effect control and ±100 the full control effect; potency means the concentration at half of the fitted maximal effect.

SMILES	nsP2pro inh	others
Cc1ccc(-c2cc(C(=O)Nc3ccn[nH]3)c3ccccc3n2)cc1C	2%
Cc1nc(C)c(-c2ccc3ncnc(NCCc4cnc[nH]4)c3c2)s1	i
CCC(C)C(N)C1=NC(C(=O)N[C@@H](CC(C)C)C(=O)N[C@H](CCC(=O)O)C(=O)N[C@H](C(=O)N[C@H]2CCCCNC(=O)[C@H](CC(N)=O)NC(=O)[C@@H](CC(=O)O)NC(=O)[C@H](Cc3cnc[nH]3)NC(=O)[C@@H](Cc3ccccc3)NC(=O)[C@H]([C@@H](C)CC)NC(=O)[C@@H](CCCN)NC2=O)[C@@H](C)CC)CS1 (some centres not stated)	0.22µM*!	CHIKV nsP2 cell=12%[17.6 µM];CHIKV NSP2 FL=0.14µM*;Furin counter=8µM*;nsP2 NS23 pep=1.1µM*;Papain cs=3.2µM*;nsP2pro conf qHTS=0.22µM*;HCV NS3 counter=8µM*
COc1ccc2c(O[C@H]3CC4C(=O)N(C)CCCC/C=C/[C@@H]5C[C@@]5(C(=O)NS(=O)(=O)C5CC5)NC(=O)[C@@H]4C3)cc(-c3nc(C(C)C)cs3)nc2c1C (some centres not stated)	78%
O=S(=O)(Nc1cccc2ccccc12)c1ccc(NCc2cccc(Cl)c2O)cc1	-26%
Cc1cc(NS(=O)(=O)c2cc3c(cc2F)NC(=O)CC3)ccc1Cl	-14%
Oc1cccc2cc(C3CC3)cnc12	i
C[C@H]1CN(C(=O)CC#N)[C@]12CCN(c1ncnc3[nH]ccc13)C2	-5%
Cc1ccc(S(=O)(=O)Nc2cccc(C(=O)Nc3nc(-c4ccccc4)cs3)c2Cl)cc1	-6%
CC=CC1C(C(=O)OCc2c(F)c(F)c(COC)c(F)c2F)C1(C)C (configuration not stated)	15%
Cc1cc(NC(=O)Nc2cccc(-c3ccncc3)n2)ccc1Br	i
C=C1CCC2C(C)(C)CC(=O)CC2(C)C1CCC(C)CCOC(C)=O (configuration not stated)	-11%
O=C(Nc1ccc(N2CCC(c3ccccc3)C2)c(C(=O)O)c1)c1ccc(Cl)cc1 (configuration not stated)	3.5µM*	CHIKV nsP2 cell=30%;CHIKV NSP2 FL=3.7µM*;Furin counter=?;nsP2 NS23 pep=12µM*;Papain cs=9%;nsP2pro conf qHTS=7.1µM*;HCV NS3 counter=3.7µM*
O=C(O)c1ccc(-n2cccc2/C=C2\SC(=O)N(Cc3ccc(F)cc3)C2=O)cc1	i
CCCCNC(=O)c1ccc2c(c1)ncn2-c1cccc(C)c1	-4%
COc1ccccc1-c1ncc(C)c(NCc2ccc(-c3cccnc3)cc2)n1	i
Cc1ccc(-c2nn(CC(=O)N(C)C(C)c3ccco3)c(=O)cc2C)cc1 (configuration not stated)	-23%
CN[C@@H]1[C@H](O[C@H]2[C@H](O[C@@H]3[C@@H](O)[C@H](O)[C@@H](N=C(N)N)[C@H](O)[C@H]3NC(=N)N)O[C@@H](C)[C@]2(O)CO)O[C@@H](CO)[C@H](O)[C@H]1O	3%
CC(=O)Oc1cc2c(s1)CCN(C(C(=O)C1CC1)c1ccccc1F)C2 (configuration not stated)	?	CHIKV nsP2 cell=2%;CHIKV NSP2 FL=?;Furin counter=-10%;nsP2 NS23 pep=?;Papain cs=?;nsP2pro conf qHTS=?;HCV NS3 counter=i
Cc1ccc(C2(O)CCN(CCCC(=O)c3ccc(F)cc3)CC2)cc1	-10%
Brc1cnc2nc(SCc3ccncc3)[nH]c2c1	3%
CC(=O)O[C@@]1(C)C[C@@H](O)[C@]2(O)C=CO[C@@H](O[C@@H]3O[C@H](CO)[C@@H](O)[C@H](O)[C@H]3O)[C@@H]21	-4%[10 µM]
Cc1ccc(-c2cc3n(n2)CCCN(C(=O)c2cc(CN4CCOCC4)on2)C3)o1	1µM*	CHIKV nsP2 cell=-9%;CHIKV NSP2 FL=15µM*;Furin counter=-7%;nsP2 NS23 pep=?;Papain cs=-5%;nsP2pro conf qHTS=7.1µM*;HCV NS3 counter=?
Cc1cccc(N2CCN(c3ccc(C(=O)O)cc3NC(=O)c3cccc(Cl)c3)CC2C)c1 (configuration not stated)	?	CHIKV nsP2 cell=13%;CHIKV NSP2 FL=0%;Furin counter=-25%;nsP2 NS23 pep=18µM*;Papain cs=?;nsP2pro conf qHTS=8µM*;HCV NS3 counter=?
COC1=C(OC)C(=O)C(CC=C(C)CCC=C(C)CCC=C(C)CCC=C(C)CCC=C(C)CCC=C(C)CCC=C(C)CCC=C(C)CCC=C(C)CCC=C(C)C)=C(C)C1=O	-3%[2.68 µM]
SMILES	nsP2pro inh	others
Cc1ccc(-c2cc(C(=O)Nc3ccc(C(=O)O)cc3)c3ccccc3n2)cc1C	i
COC(=O)c1ccc(N2CCN(S(=O)(=O)c3ccc4c(c3)CC(=O)N4)CC2)cc1	i
O[C@@H]1C[C@@H](c2nnc3n2CCN(C2CCCCC2)C3)N(Cc2cccnc2)C1	-22%
O=C([C@H](Cc1ccc(O[S+](=O)([O-])c2cccc3cccnc23)cc1)N[S+](=O)([O-])c1ccccn1)N1CCN(c2ccccc2)CC1	i
Cc1cc(NC(=O)Nc2nnc(-c3ccncc3)s2)ccc1F	0%
COc1ccc(CN2C3CC2CN(c2ccc(-c4cc(OCC(C)(C)O)cn5ncc(C#N)c45)cn2)C3)cn1	-13%
C=C1C(=O)O[C@H]2[C@H]1[C@@H](OC(=O)/C(C)=C\C)C[C@]1(C)O[C@@H]1[C@H]1O[C@H]1C(=C)[C@H]2O	-4%
Cc1occc1-c1ccc2ncnc(NCc3ncc[nH]3)c2c1	i
COc1ccccc1C(c1c(O)cc(C)n(Cc2ccco2)c1=O)N1CCCCC1 (configuration not stated)	-21%
Cc1cc(C)nc(NC(=S)N2CCN(Cc3c(F)cccc3Cl)CC2)c1	-4%
CN1CCN(c2ccc(Nc3cc(-c4cccc(-n5ccc6cc(C7CC7)cc(F)c6c5=O)c4CO)cn(C)c3=O)nc2)CC1	?	CHIKV nsP2 cell=141%;CHIKV NSP2 FL=47%;Furin counter=-18%;nsP2 NS23 pep=i;Papain cs=?;nsP2pro conf qHTS=125%;HCV NS3 counter=i
C1=C(c2cnc[nH]2)c2ccsc2CC1	?	CHIKV nsP2 cell=5%;CHIKV NSP2 FL=85%;Furin counter=?;nsP2 NS23 pep=-12%;Papain cs=-1%;nsP2pro conf qHTS=40%;HCV NS3 counter=i
N#CN1CCC[C@@H](n2nc(-c3ccc(Oc4ccc(F)cc4F)cc3)c(C(N)=O)c2N)C1	?	CHIKV nsP2 cell=-10%;CHIKV NSP2 FL=18µM*;Furin counter=-9%;nsP2 NS23 pep=?;Papain cs=?;nsP2pro conf qHTS=7.1µM*;HCV NS3 counter=i
COc1cccc(C(=O)N2CCCN(CCn3nc4n(c3=O)CCCC4)CC2)c1	-3%
Cc1nc(-c2ccco2)cc([C@H]2CN3CC[C@H]2C[C@@H]3CNC(=O)NC2CCCCC2)n1	8.9µM*	CHIKV nsP2 cell=31%;CHIKV NSP2 FL=13µM*;Furin counter=?;nsP2 NS23 pep=17µM*;Papain cs=-8%;nsP2pro conf qHTS=13µM*;HCV NS3 counter=8.4µM*
O=C(CSc1ncc(S(=O)(=O)c2ccc(Br)cc2)c(=O)[nH]1)NCc1ccccc1Cl	26%
Cc1ccc(NC(=O)N2C[C@@H]3C[C@H](C2)c2c(-c4cccs4)ccc(=O)n2C3)cc1	-2%[39.2 µM]
COC(=O)c1nc(C(F)(F)F)n2c1CN(C(=O)C[C@H](N)Cc1cc(F)c(F)cc1F)CC2	0%
CC(C)CNC(=O)c1ccc2nnc(C(C)(C)C)n2c1	-12%[39.2 µM]
COc1ccc(-c2cc3n(n2)CCCN(C(=O)c2cc(CN4CCOCC4)on2)C3)cc1	16%
CC1=NN(c2ccccc2)C(=O)C1	0.035µM*!	CHIKV nsP2 cell=-10%;CHIKV NSP2 FL=-2%;Furin counter=-8%;nsP2 NS23 pep=-4%;Papain cs=-3%;nsP2pro conf qHTS=-4%;HCV NS3 counter=i
c1ccc2c(Nc3ccn[nH]3)nc(-c3ccncc3)nc2c1	2%
